# Screens: PubChem BioAssay, several laboratories
# The list is not random: actives were taken first. Their share in the collection is about 28%.
# CYP2C9 inh: human CYP2C9 inhibition. hit rate 20% among 96,000. inhibition, % at 5 µM. P11712. CYP2C9 Supersomes, luciferin-H conversion, luminescence. AID 777;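 active = blocking of liver enzyme CYP2C9 beyond about 50% at 5 µM, limit read from the data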
# CYP2C19 act: cytochrome P450 2C19 (human) activation | P33261 | recombinant CYP2C19, luciferin-H EGE luminescence; hits give high values; 0 = fully inhibited enzyme, 1 = untreated enzyme | activation factor at 5 µM | 96,000 tested, under 10 active | AID 1025;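 active = activation factor of at least 2 at 5 µM in the primary screen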;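 also: 0 = wells with 2.5 mM tranylcypromine and 1 = vehicle-only wells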
# PLK1 inh: inhibitors of human PLK1 kinase. hit rate 0.53% among 97,000. inhibition, % at 10 µM. recombinant PLK1 kinase, TR-FRET peptide phosphorylation. P53350. AID 619;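 active = inhibition of 50% or more in the single-concentration screen; inactive = inhibition below 50%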;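 also: 0% = DMSO max control and 100% = H-89 dihydrochloride min control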
# Target sequence (P53350 whole entry, looked up): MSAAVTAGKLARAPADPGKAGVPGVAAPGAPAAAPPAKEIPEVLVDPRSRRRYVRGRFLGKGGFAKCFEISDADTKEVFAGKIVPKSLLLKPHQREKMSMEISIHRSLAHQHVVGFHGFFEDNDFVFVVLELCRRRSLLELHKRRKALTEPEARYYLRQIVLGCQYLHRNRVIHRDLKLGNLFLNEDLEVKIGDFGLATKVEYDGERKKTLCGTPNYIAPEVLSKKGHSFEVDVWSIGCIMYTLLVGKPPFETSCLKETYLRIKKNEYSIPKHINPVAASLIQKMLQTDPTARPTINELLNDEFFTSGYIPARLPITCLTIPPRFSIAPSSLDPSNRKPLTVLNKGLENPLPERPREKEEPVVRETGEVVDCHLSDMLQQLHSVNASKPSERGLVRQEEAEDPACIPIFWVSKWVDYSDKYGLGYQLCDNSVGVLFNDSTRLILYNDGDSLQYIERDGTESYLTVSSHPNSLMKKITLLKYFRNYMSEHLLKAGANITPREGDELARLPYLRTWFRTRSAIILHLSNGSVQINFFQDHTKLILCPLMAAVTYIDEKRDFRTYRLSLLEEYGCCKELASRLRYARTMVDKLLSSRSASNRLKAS
# PLK1 PBD inh: inhibitors of human Plk1 polo box domain binding. Plk1 PBD phosphopeptide binding, fluorescence polarization. P53350. inhibition, %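 (tested at about 20 µM)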. hit rate 0.13% among 97,000. AID 693; in the data active = inhibition above about 34%, passing the limit was not always enough
# CYP2C19 inh: human CYP2C19 inhibition; P33261; CYP2C19 Supersomes, luciferin-H EGE luminescence, 30 min; inhibition, % at 5 µM; hit rate 21% among 96,000; AID 778;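 active = CYP2C19 inhibition above a set limit at 5 µM in the primary screen, cut at about 50% in these data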;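 also: plate controls were negative control wells for no effect and 2.5 mM tranylcypromine positive control for full effect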
# CYP2C9 act: activators of human CYP2C9; AID 1024; P11712; recombinant CYP2C9, luciferin-H conversion, luminescence; hits give high values; factor 1 = untreated enzyme, 0 = blocked; hit rate 1.4% among 96,000; activation factor at 5 µM;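 active = activation factor of 2 or more for CYP2C9 at a 5 µM dose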;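 also: 0 = sulfaphenazole-blocked wells and 1 = vehicle-only wells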
# An asterisk follows results filed as active; nt = no result given.
SMILES,CYP2C9 inh,CYP2C19 act,PLK1 inh,PLK1 PBD inh,CYP2C19 inh,CYP2C9 act
Cc1cc(C)c(C)c(S(=O)(=O)NCC(=O)Nc2sc3c(c2C(N)=O)CCCC3)c1C,22,0.7,-8,-24,32,0.8
O=C(COC(=O)Cc1ccsc1)NC1CCCCCC1,-11,0.3,-7,-19,74*,1.1
C=CCNc1nc(Nc2ccc(-c3nc4ccccc4o3)cc2)nc(N2CCOCC2)n1,42,0.5,-2,-12,49,0.6
CC1(c2ccccc2)CC2CC(c3ccccc3)N1O2 (stereo not given),54*,0.1,-1,-8,92*,0.5
COc1cc(C)c(S(=O)(=O)n2nnc3ccccc32)cc1C,-32,1.2,-17,-26,-20,1.3
Cc1cc(C)nc(-n2nc(C)c(C3(O)C(=O)Nc4ccccc43)c2N)n1 (stereo not given),-2,1.2,nt,nt,-18,1
COc1ccc(N2C(=O)CS/C2=C\[N+](=O)[O-])cc1,6,0.9,-9,11,13,0.9
O=c1c2c3c(sc2nc2n1CCCC2)CCCCC3,62*,0.8,1,-21,24,0.4
CC1=CN2C(=NC(=O)CC2(C)C(=O)N(CC(=O)NC2CCCC2)c2ccccc2C)C=C1 (stereo not given),nt,nt,-14,8,nt,nt
Cc1sc2ncnc(SCC(=O)NC(=O)NCc3ccco3)c2c1C,-2,1.1,-8,7,-10,1
COc1ccc2c(C)nc(Nc3nc(C)cc(C)n3)nc2c1,6,1,-8,-25,1,0.9
O=C(CSc1nnc(-c2ccccc2Cl)n1Cc1ccco1)Nc1ccc2c(c1)OCCO2,93*,0.1,-9,-20,90*,0.1
CCOC(=O)c1c(NC(=O)/C=C/c2ccc3c(c2)OCO3)sc(C)c1CC,28,0.9,-12,11,6,0.7
COc1cc(C(=O)Nc2cc(C(F)(F)F)ccc2Cl)cc(OC)c1OC,20,0.9,-2,15,12,0.8
CC1CC(C)CN(S(=O)(=O)c2ccc(C(=O)Nc3sccc3C(N)=O)cc2)C1 (stereo not given),29,1.2,-11,19,-19,0.7
COc1ccc(/C=N/n2c(SC)nnc(C(C)(C)C)c2=O)c(OC)c1,0,0.9,2,-6,5,1
Nc1nc(CSc2nc3ccccc3[nH]2)nc(N2CCOCC2)n1,28,1,-11,-34,-3,0.7
CCN(Cc1ccccc1)C(=O)c1ccccc1C,1,0.4,6,0,56*,1
C=CCOC(=O)C1=C(C)NC(SCC(=O)NC(=O)OCC)=C(C#N)C1c1cccnc1 (stereo not given),92*,0.1,-18,-15,87*,0.1
O=C1Nc2c(c(=O)[nH]c(=O)n2-c2ccccc2)C(C(F)(F)F)(C(F)(F)F)N1,-10,0.9,-5,-6,11,1.1
Cn1c(C(=O)N2CCC(C(=O)N3CCN(Cc4ccc5c(c4)OCO5)CC3)CC2)cc2sccc21,-54,0.5,nt,nt,51*,1.5
CCc1cccc(C)c1NC(=O)CSc1nnc(-c2cc3cc(Br)ccc3o2)n1CC,56*,0.9,-5,-12,12,0.4
CCn1cnc2cc(NCc3ccc(OC)cc3)ccc21,7,0.3,-17,1,73*,0.9
Cc1ccc(C2C(C#N)=C(N)SC(N)=C2C#N)c(C)c1,31,0.5,nt,nt,54*,0.7
COc1cc2cc(C(c3nnnn3C(C)(C)C)N3CCc4ccccc4C3)c(=O)[nH]c2cc1OC (stereo not given),81*,0.3,1,-14,65*,0.2
SMILES,CYP2C9 inh,CYP2C19 act,PLK1 inh,PLK1 PBD inh,CYP2C19 inh,CYP2C9 act
CCOC(=O)N1CCC(N2Cc3cccc(C(=O)NC(C)c4ccc5c(c4)OCCO5)c3C2=O)CC1 (stereo not given),98*,0.2,0,-14,82*,0
O=S1(=O)c2ccccc2N=NN1Cc1ccc(Cl)cc1,68*,0.2,-1,-20,83*,0.3
CCOC(=O)COc1ccsc1C(=O)OC,-10,0.9,-10,-10,10,1.1
CC(C)c1ccc(/C=N/NC(=O)CN(c2cccc(Cl)c2Cl)S(C)(=O)=O)cc1,1,1.1,-10,43,-7,1
CCCNC(=O)Cn1nc(C(F)(F)F)c2c1CCCC2,nt,nt,-13,4,nt,nt
COc1ccc(OC(=O)c2ccc3nsnc3c2)cc1,0,0.9,-4,-2,11,1
Cc1ccc(C(CC(=O)NCc2ccco2)c2ccccc2)c(O)c1 (stereo not given),46,0.4,6,16,61*,0.5
COc1ccc(S(=O)(=O)N2CCC(C(=O)Nc3ccc(OC)c(OC)c3)CC2)cc1C,nt,nt,-5,13,nt,nt
CC1(C)CC(NCc2ccc3c(c2)OCO3)CCO1 (stereo not given),12,0.8,-6,-7,25,0.9
CC(NC(=O)COc1cccc(Br)c1)C(=O)O (stereo not given),1,1,-8,-29,-3,1
CCOC(=O)c1[nH]c(C)c(C(=O)OCc2c(C)noc2C)c1C,65*,0.7,-1,-32,33,0.3
COc1ccc(CN(C(C)=O)c2cccc(C)c2C)cc1,68*,0,-3,-8,99*,0.3
CCN(CC)c1nc(N2CCOCC2)c(C#N)c2c1CN(C)CC2,56*,0.8,-4,-14,21,0.4
CS(=O)(=O)c1cc([N+](=O)[O-])c(Sc2nc3ccccc3[nH]2)c([N+](=O)[O-])c1,12,0.3,-14,1,69*,0.9
S=c1[nH]nc(Cc2cccc3ccccc23)n1-c1ccccc1,90*,0.5,-31,2,47,0.1
CC(=NC1CC1)c1c(-c2ccccc2)[nH]n(-c2nc3ccccc3s2)c1=O,28,1.1,-12,3,-6,0.7
Cc1cccc(NC(=O)c2ccc(COc3ccc(Cl)cc3Cl)o2)n1,56*,0.6,-1,1,44,0.4
CCOC(=O)C(=O)Nc1ccccc1C(=O)NC(C)C,33,1,-1,-28,-2,0.7
Cc1c(C)n(C(=O)CSc2nncn2C)c2ccccc12,-115,0.6,-11,30,42,2.2*
C=CCN(CC=C)S(=O)(=O)c1ccc(NC(=S)NC(=O)Cc2ccc(OC)cc2)cc1,72*,0.6,-16,-14,43,0.3
Cc1ccccc1Cc1c(C)nc2c(C(=O)N3CCN(Cc4ccc5c(c4)OCO5)CC3)cnn2c1C,nt,nt,-13,2,nt,nt
CCn1c(=O)cc(SCC(=O)NCCCN2CCN(c3ccccc3F)CC2)c2ccccc21,-39,1,-11,-31,-2,1.4
COCCNS(=O)(=O)c1cc(OC)c(Cl)cc1Cl,-55,0.3,-8,-23,68*,1.6
CO/N=C(\CS(=O)(=O)Cc1ccc(OC)cc1)c1ccc(Cl)cc1,7,0.6,-8,4,37,0.9
COc1ccc(-c2nnnn2-c2ccccc2OC)cc1,nt,nt,-8,27,nt,nt
CN(C)CCCNCC(=O)Nc1ccccc1N1CCOCC1,67*,1,-3,10,2,0.3
COc1cccc(Cn2nnc(C(=O)Nc3ccc(C)cc3)c2N)c1,-108,0.8,-24,-11,25,2.1*
